# Assay results: the supplement of paper PMC7156485
# ± gives the standard deviation of the averaged measurements.
# How the values were obtained:
# Settings in all cases: concentration: 10 µM; 24 h
# [1] = system: HCC1569; assay: cell number relative to DMSO (% of DMSO); higher = more cells (less growth inhibition / toxicity)
# How it was run: (§1)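 After 24 h at 37 °C with compounds at 10 µM, in triplicate, HCC1569 and TDF cells were fixed with 3.7% formaldehyde. Immunostaining used a rabbit anti-H1.0 antibody and an AlexaFluor 647 secondary, with DAPI, and six fields per well were imaged at ×10. H1.0 nuclear intensity or cell number is presented as percent of the plate control, from the median of replicates, with HCC1569 values smoothed for positional effects.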
# [2] = system: TDF; assay: as above
# How it was run: as §1
# [3] = system: TDF; assay: H1.0 immunofluorescence intensity relative to DMSO (% of DMSO); higher = stronger H1.0 induction, active = 120 or more
# How it was run: as §1
# [4] = system: HCC1569; assay: H1.0 immunofluorescence intensity relative to DMSO (% of DMSO); higher = stronger H1.0 induction, active = 140 or more
# How it was run: as §1
# 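Wherever H1.0 immunofluorescence intensity relative to DMSO is given: TDF is a line of transformed human dermal fibroblasts of mesenchymal origin.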
# 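Wherever cell number relative to DMSO is given: TDF denotes transformed human dermal fibroblasts of mesenchymal origin.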
Compound,cell number [1],cell number [2],H1.0 immunofluorescence intensity [3],H1.0 immunofluorescence intensity [4]
CCCCC1(C2CCCC2)Cc2cc(OCC(=O)O)c(Cl)c(Cl)c2C1=O (stereo not drawn) [R(+)-Butylindazone],98.8,107,86.7 (inactive),91.3 (inactive)
COc1ccc(C(=O)Nc2c(Cl)cncc2Cl)cc1OC1CCCC1,102,93.3,91 (inactive),106 (inactive)
O=c1c(-c2ccc(O)cc2)coc2cc(O)cc(O)c12 [Genistein],97.9 ± 4.4,99 ± 4.5,92.8 (inactive),97.6 (inactive)
CCCCN1CCCCC1C(=O)Nc1c(C)cccc1C (stereo unspecified) [Bupivacaine],97.9,108,101 (inactive),120 (inactive)
COc1cccc(OC)c1OCCNCC1COc2ccccc2O1.Cl (stereo unspecified) [WB-4101 hydrochloride],102,101,93.7 (inactive),93.3 (inactive)
Cn1cnc2c1c(=O)[nH]c(=O)n2C [Theobromine],104 ± 3,99 ± 6.1,96.4 (inactive),95.9 (inactive)
Br.Br.NC(N)=NCCSSCCN=C(N)N [Guanidinoethyl disulfide dihydrobromide],100,108,96.5 (inactive),98.8 (inactive)
CC1=C(C(=O)O)N2C(=O)C(NC(=O)C(N)c3ccccc3)C2SC1 (stereo unspecified) [Cephalexin hydrate],104,111,102 (inactive),96.5 (inactive)
CCn1cc(C(=O)O)c(=O)c2ccc(C)nc21 [Nalidixic acid],102,98.7,91.1 (inactive),86.1 (inactive)
CCCNCC(O)COc1ccccc1C(=O)CCc1ccccc1.Cl (stereo unspecified) [Propafenone hydrochloride],95.4,103,99.2 (inactive),102 (inactive)
COc1cc2ncnc(Nc3ccc(O)cc3)c2cc1OC,100,115,89 (inactive),96.6 (inactive)
Cc1nc2ccc(Oc3ccc(F)cc3)cc2c(=O)n1C[C@H]1CCCN(C(C)C)C1.Cl,94.1,105,117 (inactive),102 (inactive)
COc1ccc(-n2c(SCC#N)nc3sc4c(c3c2=O)CCCC4)cc1,91.9,92.5,86.3 (inactive),108 (inactive)
NC(=O)N1C(=O)/C(=C(\O)c2cccs2)c2cc(Cl)ccc21,101,104,94.8 (inactive),106 (inactive)
CCN1CCCC1CNC(=O)c1cc(S(N)(=O)=O)ccc1OC [(S)-(-)-Sulpiride],99.3,98.1,99.8 (inactive),101 (inactive)
CC(=O)Nc1ccc(CC(=O)O)cc1 [Actarit],100,103,97.2 (inactive),96.5 (inactive)
CN(C(=O)CCCOc1ccc2[nH]c(=O)ccc2c1)C1CCCCC1 [Cilostamide],100.9 ± 0.88,109 ± 5,96.9 (inactive),98.1 (inactive)
C=C1C(=O)C23C(O)C1CCC2C12COC3(O)C(O)C1C(C)(C)CCC2O (stereo unspecified) [Oridonin],80.4,110,93 (inactive),111 (inactive)
Cl.OC(CN1CCN(c2cccc(Cl)c2)CC1)C(c1ccccc1)c1ccccc1 (stereo unspecified),102,111,94.8 (inactive),88.3 (inactive)
N#CC(=Cc1ccc(O)c(O)c1)C(=O)Nc1ccccc1 [Tyrphostin AG 494],87.1,94.9,88 (inactive),108 (inactive)
CCCCCC=CCC=CC=CC(O)CC=CCCCC(=O)O (stereo unspecified),98.1,99.8,97.3 (inactive),95.8 (inactive)
"NC(C(=O)O)C1CC1C(=O)O [(2S,1'S,2'S)-2-(carboxycyclopropyl)glycine]",105,110,85.1 (inactive),83.4 (inactive)
OCc1ccc(-c2nn(Cc3ccccc3)c3ccccc23)o1,102,106,98.9 (inactive),106 (inactive)
"O=c1ccc2cc3ccoc3cc2o1 [7H-furo[3,2-g]chromen-7-one]",96.4,105,90.3 (inactive),93.5 (inactive)
CC(=O)Oc1ccccc1C(=O)O [Acetylsalicylic Acid],101,99,96.1 (inactive),102 (inactive)
Cl.NCCCCC(=O)O [5-Aminovaleric acid hydrochloride],102,107,96.1 (inactive),91.6 (inactive)
C[N+](C)(C)CC=O.[Cl-] [Betaine aldehyde chloride],104,115,94.6 (inactive),83.1 (inactive)

Compound,cell number [1],cell number [2],H1.0 immunofluorescence intensity [3],H1.0 immunofluorescence intensity [4]
Cn1cnc2c(NCc3ccccc3)nc(NCCO)nc21,94.5,107,103 (inactive),107 (inactive)
O=c1c(O)c(-c2cc(O)c(O)c(O)c2)oc2cc(O)cc(O)c12 [Myricetin],102 ± 3.7,101 ± 3.9,88.4 (inactive),91.7 (inactive)
CCCCCCCCCCCCCCCCC(=O)O [Heptadecanoic acid],99.9,94.9,103 (inactive),103 (inactive)
CCNC1CC(C)S(=O)(=O)c2sc(S(N)(=O)=O)cc21.Cl (stereo unspecified) [Dorzolamide.HCl],97,87.9,100 (inactive),95.5 (inactive)
O=C(O)Cc1c[nH]c2ccccc12 [Indole-3-acetic acid],100,102,94.5 (inactive),84.8 (inactive)
O=c1[nH]c(=O)n(C2CC(O)C(CO)O2)cc1F (stereo unspecified) [Floxuridine],81.3,61.1,112 (inactive),119 (inactive)
CCCCCCCCCCCCCCCCOCC(COP(=O)([O-])OCC[N+](C)(C)C)OC (stereo unspecified) [1-Hexadecyl-2-methylglycero-3 PC],101,95.4,104 (inactive),102 (inactive)
CCOC(=O)[C@H](Cc1ccc([N+](=O)[O-])cc1)NC(=O)c1ccccc1 [ethyl (2S)-2-(benzoylamino)-3-(4-nitrophenyl)propanoate],101,98.3,93.8 (inactive),95 (inactive)
N#CCNC(=O)c1ccc(-c2ccnc(Nc3ccc(N4CCOCC4)cc3)n2)cc1,64.8,36.1,132 (active),127 (inactive)
COCCCCC(=NOCCN)c1ccc(C(F)(F)F)cc1.O=C(O)C=CC(=O)O [Fluvoxamine maleate],98.6,97.1,95.3 (inactive),92.4 (inactive)
CCCn1c(=O)c2[nH]c(-c3ccc(OCC(=O)Nc4ccc(C#N)cc4)cc3)nc2n(CCC)c1=O,105,114,96.6 (inactive),102 (inactive)
CCCCN1CC(O)C(O)C(O)C1CO (stereo unspecified) [Miglustat],100,95.6,97.2 (inactive),114 (inactive)
NC/C=C/C(=O)O [(E)-4-amino-2-butenoic acid],97.2,105,93.2 (inactive),99.6 (inactive)
COC(=O)c1ccc2c(c1)nc(NC(=O)c1ccccc1)n2CCCc1ccccc1,80.4,65.7,94.6 (inactive),88.3 (inactive)
COc1cc(Br)c(S(=O)(=O)Nc2ccc(Cl)c(O[C@@H]3CCN(C)C3)c2)cc1OC,83.2,82.9,94.8 (inactive),137 (inactive)
NC(Cc1ccc(Cl)cc1)C(=O)O (racemic),101,106,88.6 (inactive),87.6 (inactive)
Nc1nc(Cl)nc2c1ncn2C1OC(COP(=O)([O-])OP(=O)([O-])OP(=O)([O-])[O-])C(O)C1O.[Na+].[Na+].[Na+].[Na+] (stereo unspecified) [2-Chloroadenosine triphosphate tetrasodium],102,99,89.5 (inactive),83.9 (inactive)
O=C(c1cc(O)c(O)c([N+](=O)[O-])c1)c1ccccc1F,106,106,95.7 (inactive),99.2 (inactive)
O=C1CC(c2ccccc2)Oc2cc(O)cc(O)c21 (stereo unspecified) [Pinocembrin],106,100,99 (inactive),91.1 (inactive)
CCC(C)C(CC)C(N)=O (stereo unspecified) [2-ethyl-3-methylpentanamide],103,107,92.3 (inactive),96.6 (inactive)
O=C(O)CP(=O)(O)O [Phosphonoacetic acid],101,109,95.9 (inactive),96.9 (inactive)
c1ccc2c(Cc3c[nH]c4ccccc34)c[nH]c2c1 [Diindolylmethane],100.67 ± 0.0078,97.9 ± 2.8,98.8 (inactive),91.6 (inactive)
CC(=O)OC1(C(C)=O)CCC2C3CC(C)C4=CC(=O)CCC4(C)C3CCC21C (stereo unspecified) [Medroxyprogesterone 17-Acetate],105,112,102 (inactive),89.3 (inactive)
CCCCNc1ncc(C(=O)NCc2ccc(-n3ccnc3)cc2)c(NC2CCC(O)CC2)n1 (stereo unspecified),65.8,63.4,118 (inactive),104 (inactive)
COc1cc2nc(N3CCN(C(=O)C4COc5ccccc5O4)CC3)nc(N)c2cc1OC (stereo unspecified) [Doxazosin],96.5,107,100 (inactive),113 (inactive)
CNC(C)C1CCC(N)C(OC2C(N)CC(N)C(OC3OCC(C)(O)C(NC)C3O)C2O)O1 (stereo unspecified) [Gentamycin],100,95.4,95 (inactive),117 (inactive)
CCOC(=O)C(CCc1ccccc1)NC(C)C(=O)N1CCCC1C(=O)O (stereo unspecified) [Enalapril],104,106,98.8 (inactive),118 (inactive)
